Laboratory results as given in the supplement of paper PMC11417369.
± gives the standard deviation of the averaged measurements. In all, about 25,000 sequences were measured (“ln(normalized median fluorescence intensity)”: median about 8.9, highest 2% from about 10 on). The sample as a whole holds a higher share of the highest values than the screen did.

What follows are sequences tested on PfAP2-LT AP2 domain (GST-tagged) (assay: gcPBM binding intensity (ln(normalized median fluorescence intensity)); higher = stronger DNA binding).
Outline: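 The binding buffer was 1× PBS containing 1% milk, 0.2 mg/ml BSA, 0.5% salmon testes DNA and 0.03% Triton X-100. In it, GST-tagged P. falciparum DNA-binding domains expressed in E. coli were applied for 1 h to an Agilent 4 × 180k array of primer-extended double-stranded 36-bp intergenic genomic probes plus negative controls. Binding intensity, read with Alexa488 anti-GST antibody and a 488 nm scan, is the highest Masliner-normalised natural-log median intensity across replicate spots of either probe orientation.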

Sequence	gcPBM binding intensity (ln)
ATTATGCACAGACACACACACACACTACTAAAAAAT [CACACA_site7252]	10.2 ± 0.28
AAAATACATAGACACACACACACACGGATATAAATA [CACACA_site7643]	10.2 ± 0.2
AAATAAATATATATATGTACATACAAATACACGGTA [XGTACX_site8510]	9.09 ± 0.4
ATATAATCAGCTTCTCTTTTATGCTAAAAAAAAAAA [CACACA_negctrl_site1310]	8.25 ± 0.3
ATAATATGAAAACACACACACACACTAATAAAAAAA [CACACA_site8617]	10.3 ± 0.16
TAAACATACAGATACACACACACACCCACAGAGACA [CACACA_site4429]	10.15 ± 0.028
CGTGGGAGCGGACACACACACACACCCATATATATA [CACACA_site4340]	9.86 ± 0.41
AACACAATAAAAATTAAAAATGTTAAGTAAATATAA [GTGCAC_negctrl_site60]	8.68 ± 0.52
TGGGAAAAAATATATGCACACCCCCCAAAAAAAAAA [CACACA_site8696]	10.48 ± 0.071
TTATATATAAATGTGTGTACTTATAAAATAATCATT [XGTACX_site5370]	8.78 ± 0.43
AAAAAGAAAAAAAACACACACAAATATAAATAAATA [CACACA_site1183]	9.24 ± 0.49
TGTAATAAAATAATTAGTACACATATATGTATATTT [XGTACX_site5896]	8.72 ± 0.33
AGCACAGACGGACACACACACATATATATATATATA [CACACA_site4341]	10.37 ± 0.085
AAAAAAAAAAGACACACACACATATTTATTTATATA [CACACA_site6484]	9.67 ± 0.4
AAAAAAAATACATACACACACACACCCACATATATA [CACACA_site3561]	10.13 ± 0.05
TACGTAAAAATAGGACGTACTTATTTAGAAACCATA [XGTACX_site2498]	8.72 ± 0.49
TATACATACATACATACACACACACCGATATATACA [CACACA_site8184]	9.89 ± 0.11
AAAGATAAAAAAAGTACACACACACCGATATATATA [CACACA_site9006]	10 ± 0.14
ATACATCAAGGACACACACACACACCCACACCCACA [CACACA_site8013]	10.4 ± 0.27
TATGAAATGCTCCAATCACACATGAATGTAATATAT [CACACA_site5458]	8.73 ± 0.35
GATAATTATGGACACACACACACACCCACAACTAAA [CACACA_site8824]	10.2 ± 0.35
TCTTTTTTTTTTTATTGTACAAGAAAAGGAAAAAAT [XGTACX_site3717]	8.05 ± 0.31
TGTATGTCTTTATTTTGTACACAATATAAAAAATTA [XGTACX_site5441]	8.51 ± 0.38
TGTTATTCTGCATATACACACAAATAACAATTTAAA [CACACA_site6943]	8.67 ± 0.38
TGTACCTTATTAATATATTTAACTCGCCTTATATAC [XGTACX_negctrl_site289]	8.96 ± 0.36

Sequence	gcPBM binding intensity (ln)
CACAAAAATAAACACACACACATATATATATATATA [CACACA_site4704]	10.21 ± 0.057
GGGTATATATTATTATGTACACATGTATAAAATAAG [XGTACX_site2633]	8.8 ± 0.52
AAAGAATACATATATTGTACATATATATATACCGTT [XGTACX_site6250]	9.02 ± 0.45
TAATAAATGACAAATTAACACACATATATTATATAT [CACACA_site9294]	8.98 ± 0.36
ATATGCTATTTACTAGTGCAAAATATTTAAAATATG [GTGCAC_site9517]	8.61 ± 0.36
TATATACAGAAACACACACACACATATATATATATA [CACACA_site2247]	10.15 ± 0.057
GATGATACAAAGTAATGTACATAAATACACATATTG [XGTACX_site3177]	9.03 ± 0.44
AAAAAAAAAAAAAAAACACACATATATGTATATATA [CACACA_site3276]	8.92 ± 0.35
AATTTATAAAAGAAGAGGACACATATAAATATAAAT [XGTACX_site59]	8.78 ± 0.52
ATAAAAAAAGGACACACACACATATATATATATATA [CACACA_site5662]	10.46 ± 0.05
CAACAAAAGAAACACACACACACAAACACAAAAAAA [CACACA_site3389]	9.91 ± 0.16
TATATATTATGACCACCACACACCTATACGCATAAC [CACACA_site2447]	9.44 ± 0.085
ATTCTACACAGACATACACACATATATATATATATA [CACACA_site5826]	9.835 ± 0.078
TATATATATAAATACACACACACACCGATATATATA [CACACA_site5408]	9.97 ± 0.11
TAGACTCCCAGACACACACACACACCCATATAATAT [CACACA_site593]	10.2 ± 0.35
CCTTTAAGCAAAAACACACACACATATTTATTTATA [CACACA_site6294]	9.41 ± 0.3
GAATATTAAACAAACACACACACATATATATATATA [CACACA_site3382]	10.1 ± 0.2
CATACATACAAACACACACACACACCGATATATATA [CACACA_site8952]	10.29 ± 0.092
ATAAAAGATTTATACATACACACATATTATATTCAC [CACACA_site3714]	9.02 ± 0.42
ATTATGTGCCAATACACACACACATATATATATATA [CACACA_site468]	10.38 ± 0.078
TACATATGAAAATACACACATACATACATATATATA [CACACA_site1673]	9.21 ± 0.34
TACTTGTTATTAACATGTACAAAAAAAAAAAAAATT [XGTACX_site1338]	8.46 ± 0.42
CACAAAGACACAAACACACACACACCCACATACATA [CACACA_site452]	9.86 ± 0.24
CATTATAAGAAACACACACACATATATATATATATA [CACACA_site1051]	10.2 ± 0.25
ATATATATATAAATATGTACATATATACATATATAC [XGTACX_site2374]	8.89 ± 0.23

Sequence	gcPBM binding intensity (ln)
TAAATACAGACATACACACATACACCCACATATATA [CACACA_site547]	9.76 ± 0.38
ATATATATATGTGGATGTACATATATCTCTTATTAT [XGTACX_site1748]	9.05 ± 0.42
TAACTTTGAAAAGATGGTACACAATAATATATATAT [XGTACX_site8667]	8.83 ± 0.35
AAAAAAAAAAAACACACACACACATACAAAATATAT [CACACA_site1448]	10.04 ± 0.071
TATTAATATGGTAATACACACTAATATACTTTTGTT [CACACA_site6860]	8.89 ± 0.5
CACTAAAATAAACACACACACACACCGATATATATA [CACACA_site9379]	9.96 ± 0.014
TCTATACCTATTCTTACACACATATGTATTTATATA [CACACA_site4475]	9.28 ± 0.46
ATAAAATAAAACAACACACACGAATGTATAAATATA [CACACA_site4643]	9.53 ± 0.36
ACTTGACACGGACACACACACATATATAAAAAAAAA [CACACA_site4576]	9.53 ± 0.51
AACAGAATAATACTAAATGAACGATTTCTCTTTATG [GTGCAC_negctrl_site376]	8.6 ± 0.51
TGAACACAGACAAATACACACAAAAAAAATAAATAA [CACACA_site4298]	9.28 ± 0.57
AAAAAAAAAAGACACACACACACATACACATACATA [CACACA_site7362]	9.97 ± 0.071
TAAATAAATTTATACACACACACACGGATATAAATA [CACACA_site6532]	9.82 ± 0.071
ACTTGTAAGAAACACACACACACACCCATATATATA [CACACA_site796]	10.2 ± 0.16
TTCTTTTTTCTTTATGGTACGTGTAATATATATCAA [XGTACX_site7960]	8.82 ± 0.45
GGTATACACAAGTATACACACATATAAATATAAATA [CACACA_site7511]	9.16 ± 0.49
AAAAAAAAAAAAAACACACACATATATATATATATA [CACACA_site1891]	10.1 ± 0.37
AAACTTGTAAGAAACACACACACACGCATATAAATA [CACACA_site6518]	9.98 ± 0.099
TTTAAATACAGACATACACACATACACCCACATATA [CACACA_site8078]	9.61 ± 0.15
CATAATACAGATAACACACACAATTATACATAAAAT [CACACA_site5742]	9.59 ± 0.39
GTAAGAAACAGACACACACACATATAAATATAAATA [CACACA_site6515]	9.86 ± 0.49
ATGGGACATATATATACACACATATATATATATATA [CACACA_site1202]	9.96 ± 0.24
ATACTAAAGAAACACACACACATATATATATAGAAT [CACACA_site100]	9.94 ± 0.28
TAATTTAGTATCTTTACATGCGGGCATTATGTCATA [TGCATGCA_site167]	8.74 ± 0.4
TATTTTTTTAATAACTGTACTTTTTTGTCAAATGGA [XGTACX_site4179]	8.32 ± 0.49

Sequence	gcPBM binding intensity (ln)
TTTATATTGATATATACACACATATACATCCTATTT [CACACA_site7442]	9.11 ± 0.42
TAAACACCCATATAAACACACATATAAACACCCATA [CACACA_site5382]	9.4 ± 0.21
CGTATTTATATAATTACACACCATATTATAATTATT [CACACA_site3760]	8.84 ± 0.44
TAAAAAAATTCATGCACACGAAATAAAAAGCACCTT [CACACA_site4667]	9.21 ± 0.3
AGATCATAATATTATACACACATTATATATCTGTAA [CACACA_site4925]	9.14 ± 0.26
TACATACACAGACACACACACATATAAATATAAATA [CACACA_site7641]	9.78 ± 0.28
AAAAAAAACGAACACACACACAAATATGTAAAAATA [CACACA_site6673]	9.87 ± 0.28
ATATAACTTTTAAAAGCATGCAAATATTTACTCAAT [TGCATGCA_site396]	8.78 ± 0.45
AAAGAAAAAAAAAAAACACACAAAAAAAATCAAAAT [CACACA_site2871]	9.04 ± 0.57
GGAACGTTCATATTTCCACACACAAAAAATAAATAT [CACACA_site9101]	9.31 ± 0.57
AATTAACCGAAACACACACACATATATATATATATA [CACACA_site3963]	10.24 ± 0.064
ATAATATGAAATATAACACACATATATAAAAACATT [CACACA_site866]	9.11 ± 0.33
ATAATATATATGAAATGTACATAAATTTAATGCGAC [XGTACX_site5394]	9.18 ± 0.45
CAATGTTGTACATACACACACACAAAAAAAAAATAA [CACACA_site2407]	9.6 ± 0.45
AAAAAATATATATTAACACACACACTAATAAAAAAA [CACACA_site8366]	9.56 ± 0.17
TATTTATTTATAAACACACAAATATTTTTATTTATA [CACACA_site6889]	8.49 ± 0.32
ACTAAATAAATAAATATAATATATAAATATGTATGT [TGCATGCA_negctrl_site583]	8.78 ± 0.43
TTTTGAAAGTTTTTGTGTCCACATATATTTATATAT [XGTACX_site6563]	8.94 ± 0.44
ATTATATAAGTACACAAACAAGTATGAGATTCAAAA [GTGCAC_negctrl_site119]	8.88 ± 0.5
CATTAAACCGTGGGAGCACACACACCCACCCACCCA [CACACA_site8000]	9.57 ± 0.2
TTAAACTTGAAACACACACACACACCCATATAAAAA [CACACA_site758]	10.1 ± 0.064
CCATAAAAAGGATACACACACACACCGACATATATA [CACACA_site4653]	10.2 ± 0.23
CACACCCACAGACACACACACACATATATAATATAT [CACACA_site594]	10.2 ± 0.54
